According to the supplement of paper PMC6555819:

Columns and labels:
Experiment in all cases: PBM binding z-score (relative to random genomic background probes); higher = stronger binding; sequences stand for … in GC…GCGATTGACAGCGTAGAATGAAGG
[1] = tested on: PPARg:RXRa DBDmut IVT, anti-RXR (DBD mutation: RXRa K156A/R161A, NR concentration 270 nM, RXRa partner concentration 90 nM)
Procedure, shortened: (§1)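 For binding z-scores, the reference was random background probes on custom Agilent 4×180K protein-binding microarrays. These arrays were incubated 1 h with ligand-free nuclear receptor dimers in PBS pH 7.4, 2% milk, 0.02% Triton X-100, 1 mM DTT, 0.2 mg/mL BSA and 0.4 mg/ml salmon testes DNA. Fluorescence was scanned after antibody detection of each partner (one per run) and regression-normalized.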

[2] = tested on: PPARg:RXRa IVT, anti-PPARg (NR concentration 270 nM, RXRa partner concentration 90 nM)
Procedure, shortened: as §1

[3] = tested on: PPARg DBDmut:RXRa IVT, anti-PPARg (DBD mutation: PPARg1 K132A/R137A, NR concentration 270 nM, RXRa partner concentration 90 nM)
Procedure, shortened: as §1

[4] = tested on: PPARg DBDmut IVT, anti-PPARg (DBD mutation: PPARg1 K132A/R137A, NR concentration 270 nM)
Procedure, shortened: as §1

[5] = tested on: PPARg homodimer (NR concentration 180 nM)
Procedure, shortened: as §1

[6] = tested on: PXR:RXRa (NR concentration 270 nM, RXRa partner concentration 90 nM)
Procedure, shortened: as §1

[7] = tested on: PXR homodimer (NR concentration 270 nM)
Procedure, shortened: as §1

[8] = tested on: RARa homodimer (NR concentration 270 nM)
Procedure, shortened: as §1

[9] = tested on: RARa:RXR (NR concentration 270 nM, RXRa partner concentration 90 nM)
Procedure, shortened: as §1

[10] = tested on: RARb:RXRa (NR concentration 270 nM, RXRa partner concentration 90 nM)
Procedure, shortened: as §1

Sequence | PBM binding z-score [1] | PBM binding z-score [2] | PBM binding z-score [3] | PBM binding z-score [4] | PBM binding z-score [5] | PBM binding z-score [6] | PBM binding z-score [7] | PBM binding z-score [8] | PBM binding z-score [9] | PBM binding z-score [10]
CATCCAAGGTCAAAGGTCAGTGAAGAGATGACGG | 4.07 | 6.54 | 2.71 | 3.63 | 5.52 | 7.36 | 2.53 | 3.93 | – | –
CCAACTAGGTCATTGACAGGACAGTGAATAGTAA | 7.67 | 7.49 | 1.99 | 0.953 | 1.89 | 1.68 | 0.805 | 1.58 | 2.23 | 3.77
CCTTGCGGGTCACTGACAGGTTATAGCATTTGGA | 4.94 | 5.29 | -0.0944 | -0.215 | 2 | 3.05 | -0.0222 | 0.173 | – | 3.63
CCGACTGGGGCAAAGGTCACCATACTCAGTACGA | 5.43 | 6.94 | 0.0184 | -0.117 | 4.04 | 5.34 | 0.429 | 1.73 | – | 4.73
CCGACTGGGGCAAAGGTTACCACACTCAGTACGA | 4.8 | 5.98 | 0.442 | 0.282 | 1.18 | 2.44 | -0.0158 | 0.0195 | – | 2.54
GGAACGAGGGCAAAGGTGATAGCATCTGTCGACG | 5.67 | 5.29 | 0.379 | 0.895 | 1.42 | 1.9 | 0.114 | 0.0137 | – | 2.72
GGAACGGGGGCATTCGAGTTGATAGCATGGCGAT | 3.24 | 5.37 | 8.85 | 10.9 | 1.37 | 5.15 | 3.02 | 0.259 | 2.94 | 2.9
CGTCAAAGTTAAAGGTAACGTAACAGAAAGCAGC | 0.379 | 1.17 | 0.513 | 0.594 | 0.332 | 0.394 | 0.0362 | 0.438 | 0.981 | 1.02
TCTAGTTGGTCAAAGGTCTCACACTCGAAATGCG | 3.11 | 3.77 | 1.08 | 1.78 | 2.48 | 1.34 | 0.942 | 1.17 | 1.89 | 1.88
CCTTACGGGTCACGGGGTTATAGCACGACGAGCG | 3.39 | 5.93 | 4.69 | 3.61 | 8.52 | 5.66 | 0.491 | 2.14 | – | 4.72
TATACAGGGTCAAAGGGCAGAGTACGAATGTCGA | 2.92 | 5.52 | 3.49 | 2.57 | 2.97 | 5.21 | 1.62 | 1.6 | – | 4.84
CAAACTAGGTCAAAGGTCAAAGTTGAGCCAACCA | 8.56 | 9.49 | 2.5 | 3.77 | 3.75 | 7.31 | 1.83 | 2.12 | – | 5.96
GATAGTTGGTCAGTAAAAGGTCACACACCGGTCG | 1 | 3.26 | 0.61 | 0.944 | 4.23 | 4.92 | 1.52 | 3.2 | 5.65 | 4.42
TCTAGTTCGTCACGGAGGTCACACACGACGGGTA | 1.52 | 2.15 | 0.73 | 0.867 | 6.1 | 5.15 | 2.64 | 2.71 | 5.11 | 3.83
CCTAGCAGGCCAGGGTCACCCAAGCATTTCGCTT | -0.0206 | 1.79 | -0.767 | -1.42 | 1.59 | 3.36 | -0.361 | -0.318 | – | 3.12
ACTCGGAGGACAAAGGTGAGAGCTACGCCAGTGA | 0.595 | 2.19 | -0.781 | -0.86 | 0.6 | 0.477 | -0.385 | -0.258 | 1.24 | 2.37
ATCGAAATGTCGTGAGGTGAGTATACAGAAAGGC | -0.876 | 0.356 | 1.2 | 0.426 | -0.35 | -0.158 | -0.418 | -0.172 | 0.27 | 0.61
CCTACGGGGCCAAAGGTCATTGATTCCAATGCTC | 1.49 | 5.33 | -0.65 | -0.159 | 5.46 | 6.24 | 2.59 | 2.51 | – | 4.72
CGTCCAAGGTCAAGCTCAGTGAAAGAGACTCGAA | 3.71 | 3.76 | 0.736 | 0.448 | 3.54 | 3.92 | 0.3 | 0.572 | – | 5.27
CGTCCAAGGTCATAGGAGGTCACTGAAGACAGAT | 3.85 | 5.27 | 1.24 | 1.12 | 5.21 | 7.29 | 6.78 | 3.25 | – | 5.39
ACTAACAGGCCAAGGGTCACTCAAGATTAGTCCG | 0.923 | 3.21 | 0.489 | -0.189 | 3.04 | 3.56 | 0.163 | 1.2 | – | 3.57
CCTGCTAGGTCAAGGGTCAGCTAAAGCAGCTCGC | 4.08 | 5.78 | 0.536 | -0.955 | 2.95 | 4.65 | 0.026 | 0.368 | – | 4.96
ACTTACGGGTCAACGACGTTATAGCACGCGTATA | 3.06 | 3.74 | 1.35 | 0.774 | 1.67 | 3.19 | -0.178 | 0.684 | – | 4.07
ATCTCTAGGTAAAGGTCAGTGAAAGATCGATAGA | 3.45 | 4.2 | 1.29 | 1.49 | 3.73 | 3.35 | 1.1 | 2.88 | – | 4.53
CCTACTGGGCCAAAGGTCAGTGATTCCAATGCTC | 4.94 | 6.5 | 0.904 | -0.864 | 4.06 | 3.49 | 0.00567 | 1.82 | – | 4.1
CGTCCAAGGTCAAGGTGAGTGAAAGAGACTCGAA | 3.35 | 3.92 | 0.375 | 0.105 | 3.6 | 3.6 | 0.642 | 1.04 | – | 5.22
